Screening results (PubChem BioAssay)
PTHR1 ag – PTHR1 (human) receptor agonism; HEK293 GP2 PTHR1 cells, GloSensor cAMP luminescence, 1 h; Q03431; AID 743266; Potency, µM (highest dose often 115 µM), for the others: at the top dose activation, hits mostly activators; 0.075% of 410,000 active; note: potency is the fitted concentration of half-maximal effect; nearly all actives have a fitted effect of over 55% in size
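HEK-293-derived GP2 cells expressing PTHR1 and a GloSensor cAMP reporter, 3,000/well, plated overnight, given luciferin plus IBMX (each 0.5 mM as added) for 1 h at 37 °C, then compound for 1 h at 37 °C. Luminescence was read after 15 min at room temperature.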
TSHR antagonist – blocks TSH signaling through the human TSH receptor. activity change, negative = inhibition, % at 11.5 µM. 0.2% of 330,000 active. TSHR-expressing cells, TSH-stimulated cAMP HTRF, 2 h; active compounds read low;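 active = activity change below a set negative limit, meaning inhibition stronger than a set level, cut at about -70% in these data; inconclusive = activity change between two set negative limits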; note: % is set by controls: 0 for no effect and ±100 for the full control effect
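TSHR-expressing cells, 200/well, pre-treated with compound, then stimulated with EC80 TSH (4nM final) for 2 hours at 37 deg C. cAMP measured by competitive HTRF: anti-cAMP cryptate antibody in lysis buffer plus cAMP-d2, read after 30 minutes at room temperature.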
GLP1R cytotox – cytotoxicity counter-screen for GLP-1 receptor inverse agonists; HEK293 cAMP-luciferase reporter cells, luminescence, 24 h; Potency, µM (top dose mostly 38.3 µM), for inactives: top-dose activity change, negative = inhibition, hits mostly inhibitors; 0.13% of 410,000 active; AID 624418;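 note: loss of luciferase light is scored as toxicity; potency is the fitted concentration of half-maximal effect; % is set by controls: 0 for no effect and ±100 for the full control effect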
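1536-well qHTS counterscreen of the MLSMR; 200 cells/uL, 12 h pre-incubation, 23 nL cpd, 24 h at 37 deg C 5% CO2, luciferase detection reagent, 12 min RT, luminescence. Inhibition = undesired.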
GLP1R inv ag – acts as inverse agonist at human GLP-1 receptor; HEK293 GLP-1R CRE-luciferase, luminescence, 24 h; GLP-1R form is constitutively active; Potency, µM (series often up to 38.3 µM), for inactives: at the highest dose activity change, negative = inhibition, most hits filed as inhibitors; 1.6% of 410,000 active; AID 624417; note: potency is the fitted concentration of half-maximal effect; % is set by controls: 0 for no effect and ±100 for the full control effect; nearly all actives have a fitted effect of over 55% in size
Target sequence (P43220 whole entry, looked up): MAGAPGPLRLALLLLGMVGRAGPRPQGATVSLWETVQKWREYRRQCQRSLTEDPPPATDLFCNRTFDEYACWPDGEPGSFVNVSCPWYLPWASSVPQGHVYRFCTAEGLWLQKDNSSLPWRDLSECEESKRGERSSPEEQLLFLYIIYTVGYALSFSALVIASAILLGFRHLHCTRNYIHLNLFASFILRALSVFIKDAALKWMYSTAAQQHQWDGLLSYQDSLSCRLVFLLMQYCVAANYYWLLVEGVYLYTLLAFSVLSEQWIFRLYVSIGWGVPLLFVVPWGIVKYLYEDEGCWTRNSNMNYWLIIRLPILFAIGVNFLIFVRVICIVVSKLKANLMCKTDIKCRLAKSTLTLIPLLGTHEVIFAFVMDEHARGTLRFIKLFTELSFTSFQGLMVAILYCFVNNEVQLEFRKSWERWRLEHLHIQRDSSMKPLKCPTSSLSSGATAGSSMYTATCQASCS
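Using stably transfected HEK293 (constitutively active GLP-1R, cAMP-luciferase reporter), compounds were incubated 24 hr and luciferase measured by luminescence.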
GLP1R ag – GLP-1 receptor (human) agonism; P43220; HEK293 GLP-1R CRE-luciferase, luminescence, 4-6 h; cells express a hypersensitive GLP-1R form; Potency, µM (top dose mostly 45.6 µM), for inactives: at the top dose activation, usual class: activators; 0.007% of 380,000 active; AID 624172; note: potency is the fitted concentration of half-maximal effect; % of control where 0% means no effect
Active calls of the source: *; i = inactive; ? = inconclusive; . = no result given; [ ] = dose if it differs, or a comment. Only some compounds are listed: those with a hit (about 1.8% of all), similar ones and a draw of the others. Unless noted, calls come from the whole dose curve; as a rule, active = well fitted curve in the direction sought with a large enough effect; inconclusive = small, poorly fitted or top-dose-only effect, or another doubt; inactive = no such curve, though single readings can be large; an effect the other way counts as inactive or inconclusive.

SMILES | PTHR1 ag | TSHR antagonist | GLP1R cytotox | GLP1R inv ag | GLP1R ag
CCC(C(=O)Nc1ccccc1-c1ccccc1)c1ccccc1 (centres undefined) | -25.6%[57.5 µM] | 7.0 | 6.3% | 7.94µM* | -6.6%
CC(C)COc1ccc(CSCCNC(=S)Nc2ccccc2)cc1 | -57.3% | -6.0 | 4.47µM* | 3.16µM* | 1.8%
N#CC(c1cccc(Cl)c1)c1ccc2c(C(F)(F)F)cc(C(F)(F)F)nc2n1 (centres undefined) | -12.4% | . | -27.4% | 3.16µM* | -23.7%
Cc1onc(-c2ccccc2)c1C(=O)OCC(=O)Nc1ccc(OC(F)(F)F)cc1 | -37.1% | 8.1 | -16.3% | ? | -6.8%
O=C(NCCc1ccccc1)c1ccccc1Cl | -33.9% | 15.8 | 18.3% | ? | -27.3%
Cc1ccc(NC(=O)c2c(NC(=O)C(F)(F)F)sc3c2CCCCC3)cc1 | -12.1% | . | -19.6% | ? | .
Cc1oc2c(cc(NS(=O)(=O)c3ccc(F)cc3)c3ccccc32)c1C(=O)OCc1ccccc1 | i | . | ? | ? | .
CCN(CC)c1ccc(NS(=O)(=O)c2ccc(-c3coc(C)n3)cc2)c(C)c1 | -25.5% | . | -4.8% | ? | -3.6%
Cc1cc(OC(C)C(=O)N(Cc2ccco2)Cc2ccccc2F)cc(C)c1Cl (centres undefined) | -6.2% | . | 6.3% | ? | .
N#CC(C#N)=C(N)CSc1cccc[n+]1[O-] | i | 5.6 | 4.47µM* | ? | 1.3%
CCCCN1C2=NCCCN2c2ccccc21 | -2.5%[57.5 µM] | 5.7 | -10.6% | 5.4% | -5.3%
S=C(Nc1ccc(Oc2ccccc2)cc1)NC1CCCCCC1 | -30.1% | -41.5 | ? | 10µM* | -4.2%
CCCCN1CC(COCc2ccccc2)Oc2cccc(Oc3ccccc3)c2S1(=O)=O (centres undefined) | 11.6% | . | 13.1% | ? | -0.1%
CC(O)(c1ccccc1)C(C(c1ccccc1)N1CCOCC1)N1CCOCC1 (centres undefined) | i | . | -0.8% | 8.4% | -9.0%
CCc1ccc(NC(=O)c2ccc(F)c(S(=O)(=O)NCC3COc4ccccc4O3)c2)cc1 (centres undefined) | -47.3% | -27.2 | ? | 5.01µM* | -7.0%
Cc1nn(Cc2ccccc2)c(C)c1NC(=O)CCCn1nc([N+](=O)[O-])c(Cl)c1C | i | 2.1 | 1.8% | -15.0% | 8.1%
CCN(CC)CCNC(=O)c1cc(-c2ccc(Br)s2)nc2ccccc12 | -19.7% | -0.9 | ? | ? | -5.4%
O=C(NC1CCCCC1)c1cc(-c2ccccc2O)on1 | -8.9% | -80.3* | -19.4% | 0.2% | 15.1%
COc1ccccc1CNC(=O)c1cc2ccc3ccc(C)[nH]c3c2n1 | -24.9% | . | -8.2% | 10µM* | -2.1%
O=C(NC1CC1)C1CCN(c2ccc(S(=O)(=O)N3CCOCC3)cc2)CC1 | -24.8% | 5.0 | 3.0% | 19.2% | -1.9%
OC(c1ccccc1)(c1ccc(F)cc1)C(c1ccccc1)N1CCOCC1 (centres undefined) | -16.4%[57.5 µM] | -6.3 | -32.2% | 7.94µM* | -11.9%
CC(C)/C=N/Nc1nc(-c2ccc(Br)cc2)cs1 | -57.8% | 8.8 | -6.3% | 5.62µM* | -4.8%
CCN(CC)c1ccc(C(=C2C=CC(=[N+](CC)CC)C=C2)c2ccccc2)cc1 | -38.4% | . | 5.01µM* | ? | -5.4%
CC1(C)Cc2c(sc(N)c2C#N)C(C)(C)N1 | ? | 6.4 | -7.6% | 3.6% | 8.7%
COc1ccccc1/C=C/C(=O)Oc1cccc2cccnc12 | -37.1% | -4.3 | ? | 4.47µM* | 6.8%
SMILES | PTHR1 ag | TSHR antagonist | GLP1R cytotox | GLP1R inv ag | GLP1R ag
CN1CCc2nc3sc(C(=O)C45CC6CC(CC(C6)C4)C5)c(N)c3cc2C1 | -4.9% | 42.8 | 98.5% | ? | -19.4%
Cc1c(Br)c([N+](=O)[O-])nn1C(C)C(=O)N1CCCc2ccccc21 (centres undefined) | -25.1% | -2.1 | -22.0% | 10µM* | -3.7%
Cc1ccc(/C=N\Nc2nc3ccc(Cl)cc3[nH]2)o1 | i | 1.4 | -28.0% | 5.01µM* | -12.8%
Cc1ccc(S(=O)(=O)N2[C@@H](c3ccccc3F)C(C(=O)O)=CC[C@H]2c2cccc(C)c2)cc1 | -41.0% | 6.6 | ? | -21.9% | -4.1%
COc1cc(CN2CCN(c3cccc(Cl)c3)CC2)cc(OC)c1OC | i | -8.0 | ? | 5.01µM* | 9.0%
Cc1ccc(C(=O)NCC(c2ccco2)N2CCc3ccccc32)cc1 (centres undefined) | -7.1% | -2.7 | 7.8% | 10µM* | -1.8%
COCCCNc1ccn2nc(-c3ccccc3)cc2n1 | -55.3% | . | -4.6% | 3.98µM* | -6.0%
Cc1ccc(C)c(N2CCN(S(=O)(=O)c3ccc4c(c3)CC(C)N4C(=O)C3CC3)CC2)c1 (centres undefined) | -13.5% | -76.9* | -9.8% | 6.5% | -1.6%
FC(F)(F)c1cc(Nc2ccccc2)nc(-c2ccccn2)n1 | i | 10.3 | ? | 3.55µM* | 13.9%
O=C(Cn1ccn(-c2ccc(F)cc2)c(=O)c1=O)NCCc1ccccc1 | 10.7% | . | 6.4% | 0.3% | .
CC1CCc2c(sc3nc(C4CC4)nc(N4CCN(C(=O)c5ccco5)CC4)c23)C1 (centres undefined) | -34.3% | . | ? | 5.62µM* | -4.4%
COc1ccc(S(=O)(=O)NCCc2sc(C)nc2C)cc1F | -10.0% | . | 3.6% | 2.8% | 9.8%
CC(C)(C)C1(O)CC(C(F)(F)F)=NN1C(=O)Cc1ccc([N+](=O)[O-])cc1 (centres undefined) | -1.2% | -6.6 | 20.2% | 10µM* | 17.8%
O=[N+]([O-])c1cc(C(F)(F)F)ccc1NCCNC(=S)Nc1ccc(Cl)cc1 | -22.1% | 1.6 | -57.2% | 11.2µM* | -5.9%
CC(C)(C)c1cc(C(=O)NNC(=O)Nc2ccccc2)n(Cc2ccccc2)n1 | -10.5% | 8.8 | -8.1% | ? | 4.1%
CC(C)C(NS(=O)(=O)c1ccc2c(c1)oc(=O)n2C)C(=O)N1CCN(c2cccc(Cl)c2)CC1 (centres undefined) | -11.1% | . | -23.0% | -7.1% | .
Cc1ccc(NC(=S)N2CCC(c3ccc(C)cc3)C2)cc1 (centres undefined) | i | -0.9 | -26.2% | ? | 19.5%
CC(=O)N1CCCC1c1nc2ccccc2n1Cc1ccccc1Cl (centres undefined) | i | . | -6.5% | 15.8% | .
CCOC(=O)CSc1nnc(CNc2ccc(Cl)cc2)n1-c1ccccc1 | i | -1.3 | 3.3% | -1.8% | -0.2%
O=S(=O)(c1cccs1)N1CCN(CC(O)COc2cc(Cl)ccc2Cl)CC1 (centres undefined) | -8.7%[57.5 µM] | ? | -27.8% | 7.94µM* | 0.8%
O=C(Cc1ccccc1Cl)Nc1cccc(S(=O)(=O)N2CCCCCC2)c1 | -24.1% | -28.0 | 1.3% | ? | 20.0%
